Compounds without any hit were thinned out: in the full panel of roughly 83,000, 20% have a hit.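 In brief: 96-well plates, 48 h treatment, single concentration, percent growth endpoint.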 Calls of active or inactive are those of the source. The calls were made as follows: active = growth percent below 10; inactive = the rest.
Key:
Assay in all cases: NCI-60 one-dose screen, 48 h (100 = growth as untreated, 0 = no growth, -100 = all killed)
Conditions in all cases: 10 µM unless noted
SR leukemia = tested on: SR leukemia
RPMI-8226 leukemia = tested on: RPMI-8226 leukemia
OVCAR-8 ovarian = tested on: OVCAR-8 ovarian
OVCAR-5 ovarian = tested on: OVCAR-5 ovarian
OVCAR-4 ovarian = tested on: OVCAR-4 ovarian
SK-OV-3 ovarian = tested on: SK-OV-3 ovarian
IGROV1 ovarian = tested on: IGROV1 ovarian
OVCAR-3 ovarian = tested on: OVCAR-3 ovarian
HS 578T breast = tested on: HS 578T breast
NCI/ADR-RES ovarian = tested on: NCI/ADR-RES ovarian
BT-549 breast = tested on: BT-549 breast
MDA-MB-435 melanoma = tested on: MDA-MB-435 melanoma
SW-620 colon = tested on: SW-620 colon
MCF7 breast = tested on: MCF7 breast
HCT-116 colon = tested on: HCT-116 colon
HCC-2998 colon = tested on: HCC-2998 colon
KM12 colon = tested on: KM12 colon
T-47D breast = tested on: T-47D breast

Measured: growth

COC(=O)C(Br)(C(=O)OC)C(Br)C(Br)C(Br)c1ccccc1 (stereo not given)
active: OVCAR-3 ovarian -37% | SW-620 colon -79% | HCT-116 colon -92.6%
inactive: SR leukemia 47.6% | RPMI-8226 leukemia 106% | OVCAR-8 ovarian 73.1% | OVCAR-5 ovarian 126% | OVCAR-4 ovarian 83.6% | SK-OV-3 ovarian 102% | IGROV1 ovarian 39.1% | HS 578T breast 114% | NCI/ADR-RES ovarian 104% | BT-549 breast 108% | MDA-MB-435 melanoma 47.9% | MCF7 breast 18.3% | HCC-2998 colon 98.4% | KM12 colon 89.9%

COc1ccc2c(c1)C1=NN(C(=O)CO)[C@H](c3ccc(OC(F)(F)F)cc3)[C@@H]1CC2
inactive: SR leukemia 69.2% | RPMI-8226 leukemia 42.9% | OVCAR-8 ovarian 98% | OVCAR-5 ovarian 108% | OVCAR-4 ovarian 89.5% | SK-OV-3 ovarian 96.3% | IGROV1 ovarian 72.3% | HS 578T breast 85.7% | NCI/ADR-RES ovarian 85.5% | T-47D breast 82.1% | BT-549 breast 127% | MDA-MB-435 melanoma 116% | SW-620 colon 109% | MCF7 breast 83.2% | HCT-116 colon 92.5% | HCC-2998 colon 91.9% | KM12 colon 102%

Cc1cc(C#Cc2ccc(C(C)(C)C)cc2)ccc1-n1c(/C=C/c2c(Cl)cccc2Cl)nc2ccccc2c1=O
inactive: SR leukemia 88.1% | RPMI-8226 leukemia 91.5% | OVCAR-8 ovarian 115% | OVCAR-5 ovarian 106% | OVCAR-4 ovarian 134% | SK-OV-3 ovarian 106% | IGROV1 ovarian 103% | OVCAR-3 ovarian 94.3% | NCI/ADR-RES ovarian 103% | T-47D breast 82.5% | BT-549 breast 105% | MDA-MB-435 melanoma 98% | SW-620 colon 85.5% | MCF7 breast 85.9% | HCT-116 colon 89.2% | HCC-2998 colon 99.3% | KM12 colon 98.6%

C=C[C@H]1CCC/C=C/[C@@H]2C[C@H](O)C[C@H]2[C@H](O)/C=C/C(=O)O1
inactive: OVCAR-5 ovarian 13.4% | SK-OV-3 ovarian 26.3% | HS 578T breast 18.8% | MDA-MB-435 melanoma 15%
active: SR leukemia 0.87% | RPMI-8226 leukemia -4.42% | OVCAR-8 ovarian 2.59% | OVCAR-4 ovarian 8% | IGROV1 ovarian -0.584% | OVCAR-3 ovarian -62.7% | NCI/ADR-RES ovarian 5.21% | BT-549 breast 0.705% | SW-620 colon -63.8% | MCF7 breast -50.1% | HCT-116 colon -76.9% | HCC-2998 colon -62.4% | KM12 colon -59.2%

FC(F)(F)c1nn[nH]n1
inactive: SR leukemia 104% | RPMI-8226 leukemia 89.5% | OVCAR-8 ovarian 105% | OVCAR-5 ovarian 108% | OVCAR-4 ovarian 111% | SK-OV-3 ovarian 107% | IGROV1 ovarian 118% | OVCAR-3 ovarian 104% | HS 578T breast 111% | T-47D breast 101% | BT-549 breast 109% | MDA-MB-435 melanoma 101% | SW-620 colon 112% | MCF7 breast 97.3% | HCT-116 colon 108% | HCC-2998 colon 98.1% | KM12 colon 99.6%

O=[N+]([O-])c1ccc(SSc2ccc([N+](=O)[O-])cc2Cl)c(Cl)c1
inactive: SR leukemia 84.5% | RPMI-8226 leukemia 80% | OVCAR-8 ovarian 100% | OVCAR-5 ovarian 126% | OVCAR-4 ovarian 83% | SK-OV-3 ovarian 104% | IGROV1 ovarian 69.6% | OVCAR-3 ovarian 101% | HS 578T breast 90.5% | T-47D breast 70.6% | BT-549 breast 97.4% | MDA-MB-435 melanoma 113% | SW-620 colon 97.6% | MCF7 breast 77.3% | HCT-116 colon 91.1% | HCC-2998 colon 106% | KM12 colon 98%

CCCCCCCCCCCCNC(=O)N[C@H](C(=O)N[C@H]1/C=C/OCCNC(=O)/C=C/[C@H](C(C)C)NC1=O)C(C)C
inactive: SR leukemia 29% | RPMI-8226 leukemia 60.3% | OVCAR-8 ovarian 96% | OVCAR-5 ovarian 36.1% | OVCAR-4 ovarian 50.8% | SK-OV-3 ovarian 106% | IGROV1 ovarian 45.2% | HS 578T breast 74.2% | NCI/ADR-RES ovarian 101% | T-47D breast 47.6% | MDA-MB-435 melanoma 28.3% | SW-620 colon 48.1% | MCF7 breast 32.4% | HCT-116 colon 25.5% | HCC-2998 colon 90.4% | KM12 colon 71.5%
active: BT-549 breast -7.12%

O=C(Nc1ccncc1)C(=O)c1cn(S(=O)(=O)c2cccc(Cl)c2F)c2ccccc12
active: MDA-MB-435 melanoma 8.25%
inactive: SR leukemia 20% | RPMI-8226 leukemia 50.2% | OVCAR-8 ovarian 82.1% | OVCAR-5 ovarian 101% | OVCAR-4 ovarian 65.4% | SK-OV-3 ovarian 97.3% | OVCAR-3 ovarian 74.7% | HS 578T breast 84.7% | NCI/ADR-RES ovarian 59.3% | T-47D breast 74.2% | BT-549 breast 62.1% | SW-620 colon 59.6% | MCF7 breast 35.2% | HCT-116 colon 31.3% | HCC-2998 colon 66.4% | KM12 colon 63.1%

CN(C)N1C(=O)c2c(Cl)c(Cl)c(Cl)c(Cl)c2C1=O
inactive: SR leukemia 87.5% | RPMI-8226 leukemia 97% | OVCAR-8 ovarian 105% | OVCAR-5 ovarian 115% | OVCAR-4 ovarian 111% | SK-OV-3 ovarian 106% | OVCAR-3 ovarian 122% | HS 578T breast 99% | NCI/ADR-RES ovarian 101% | T-47D breast 93% | BT-549 breast 129% | MDA-MB-435 melanoma 114% | SW-620 colon 108% | MCF7 breast 95.7% | HCT-116 colon 101% | HCC-2998 colon 102% | KM12 colon 113%

CCN(CC)c1cc(C)c(Cc2c(OC)ccc3ccccc23)cc1C
inactive: SR leukemia 85.5% | RPMI-8226 leukemia 102% | OVCAR-8 ovarian 96.8% | OVCAR-5 ovarian 102% | OVCAR-4 ovarian 96.9% | SK-OV-3 ovarian 83.4% | OVCAR-3 ovarian 106% | HS 578T breast 81% | NCI/ADR-RES ovarian 103% | T-47D breast 82.3% | BT-549 breast 105% | MDA-MB-435 melanoma 104% | SW-620 colon 86.1% | MCF7 breast 90.9% | HCT-116 colon 86.2% | HCC-2998 colon 100%

COc1cc2ncnc(Nc3ccc(S(=O)(=O)Nc4nccs4)cc3)c2cc1OCCCN1CCOCC1
inactive: SR leukemia 108% | RPMI-8226 leukemia 106% | OVCAR-8 ovarian 103% | OVCAR-5 ovarian 106% | OVCAR-4 ovarian 107% | SK-OV-3 ovarian 96.2% | OVCAR-3 ovarian 101% | HS 578T breast 99.9% | NCI/ADR-RES ovarian 102% | T-47D breast 106% | BT-549 breast 119% | MDA-MB-435 melanoma 101% | SW-620 colon 103% | MCF7 breast 105% | HCT-116 colon 100% | HCC-2998 colon 104% | KM12 colon 101%

O=C(C(=O)N1CCCC1)c1cn(CCCn2cc(C(=O)C(=O)N3CCCC3)c3cc(Br)ccc32)c2ccc(Br)cc12
active: OVCAR-4 ovarian 5.38% | HS 578T breast -9.76%
inactive: SR leukemia 65.9% | RPMI-8226 leukemia 76.8% | OVCAR-8 ovarian 59.6% | OVCAR-5 ovarian 94.7% | SK-OV-3 ovarian 90.4% | OVCAR-3 ovarian 60% | NCI/ADR-RES ovarian 51% | T-47D breast 70.8% | BT-549 breast 84.7% | MDA-MB-435 melanoma 74.3% | SW-620 colon 85.5% | MCF7 breast 61.6% | HCT-116 colon 58.6% | HCC-2998 colon 81.6% | KM12 colon 86.2%

O=C(CC(=O)c1ccccc1F)Nc1ccc([N+](=O)[O-])cc1
inactive: SR leukemia 77.7% | RPMI-8226 leukemia 68.4% | OVCAR-8 ovarian 97.4% | OVCAR-5 ovarian 104% | OVCAR-4 ovarian 92.8% | SK-OV-3 ovarian 108% | OVCAR-3 ovarian 109% | HS 578T breast 110% | NCI/ADR-RES ovarian 103% | T-47D breast 82.5% | BT-549 breast 89.7% | MDA-MB-435 melanoma 88.3% | SW-620 colon 109% | MCF7 breast 81.3% | HCT-116 colon 90.5% | HCC-2998 colon 103% | KM12 colon 99.8%

c1ccc(-c2ccc(-c3ccccc3)[nH]2)cc1
inactive: SR leukemia 96.1% | RPMI-8226 leukemia 79.7% | OVCAR-8 ovarian 101% | OVCAR-5 ovarian 104% | OVCAR-4 ovarian 75.8% | SK-OV-3 ovarian 107% | IGROV1 ovarian 85.8% | HS 578T breast 100% | NCI/ADR-RES ovarian 96.4% | T-47D breast 89.6% | BT-549 breast 99.8% | MDA-MB-435 melanoma 97.9% | SW-620 colon 105% | MCF7 breast 85.9% | HCT-116 colon 92.7% | HCC-2998 colon 99.9% | KM12 colon 97%

O=C(N/N=C/c1ccc([N+](=O)[O-])cc1)c1ccccc1Nc1ccnc(C(F)(F)F)c1
inactive: SR leukemia 99.6% | RPMI-8226 leukemia 11.2% | OVCAR-8 ovarian 86.8% | OVCAR-5 ovarian 75.7% | OVCAR-4 ovarian 61.1% | SK-OV-3 ovarian 84.9% | IGROV1 ovarian 75.3% | NCI/ADR-RES ovarian 71.9% | T-47D breast 47.2% | BT-549 breast 87.4% | MDA-MB-435 melanoma 90.2% | MCF7 breast 95% | HCT-116 colon 76.8% | KM12 colon 87.1%
active: HS 578T breast -27.6% | SW-620 colon -44.6%

COc1cc2ncnc(Nc3ccc(S(=O)(=O)Nc4cc(C)on4)cc3)c2cc1OCCCN1CCN(c2ccc([N+](=O)[O-])cc2)CC1
inactive: SR leukemia 114% | RPMI-8226 leukemia 109% | OVCAR-8 ovarian 104% | OVCAR-5 ovarian 106% | OVCAR-4 ovarian 111% | SK-OV-3 ovarian 99% | OVCAR-3 ovarian 103% | HS 578T breast 101% | NCI/ADR-RES ovarian 106% | T-47D breast 102% | BT-549 breast 109% | MDA-MB-435 melanoma 103% | SW-620 colon 105% | MCF7 breast 106% | HCT-116 colon 109% | HCC-2998 colon 111% | KM12 colon 106%

— PubChem BioAssay (NCI)
